Laboratory results: the supplement of paper PMC12819154, “High-throughput peptide-centric local stability assay extends protein–ligand identification to membrane proteins, tissues and bacteria” (Nature Structural & Molecular Biology, 2025)

Compound: Nc1ncnc2c1ncn2[C@@H]1O[C@H](COP(=O)(O)OP(=O)(O)OP(=O)(O)O)[C@@H](O)[C@H]1O [adenosine 5'-triphosphate]
Test: log2 fold change of tryptic peptide abundance, ligand vs vehicle (limited proteolysis) (log2 ratio); higher = more trypsin-susceptible (destabilized)
Details: ligand concentration: 5 mM; sample: E. coli desalted lysate; replicate design: treated before aliquoting
Experimental: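 HT-PELSA: desalted E. coli K-12 BW25113 lysate (with 12 mM MgCl2) incubated with 5 mM ATP (pH 7) or water for 30 min at 25 C, then a 4 min trypsin pulse at 22 C. Peptides were quantified by DIA-MS (4 replicates). Value is the peptide log2 fold change (treated/control); negative = stabilized. Scale: negative = ligand-stabilized region.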
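Further: lysate desalted by size exclusion to strip endogenous ATP, peptide intensities built from DIA-NN precursor signals, and peptides missing any value discarded before comparison.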

Chain of UniProt P18776 (P18776 whole entry): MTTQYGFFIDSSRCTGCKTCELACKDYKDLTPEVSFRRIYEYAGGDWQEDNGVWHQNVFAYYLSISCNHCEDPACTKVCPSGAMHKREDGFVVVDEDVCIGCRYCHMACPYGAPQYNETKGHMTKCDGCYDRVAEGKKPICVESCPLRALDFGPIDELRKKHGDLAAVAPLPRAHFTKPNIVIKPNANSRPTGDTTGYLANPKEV
Chain of UniProt P22255 (P22255 whole entry): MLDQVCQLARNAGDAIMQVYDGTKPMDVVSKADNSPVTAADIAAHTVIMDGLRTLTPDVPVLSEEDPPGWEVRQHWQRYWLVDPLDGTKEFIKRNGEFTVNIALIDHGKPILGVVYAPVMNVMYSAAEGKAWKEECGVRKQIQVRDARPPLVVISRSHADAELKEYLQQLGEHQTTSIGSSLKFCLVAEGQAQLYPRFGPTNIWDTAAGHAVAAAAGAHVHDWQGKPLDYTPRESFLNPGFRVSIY
Chain of UniProt P52101 (P52101 whole entry): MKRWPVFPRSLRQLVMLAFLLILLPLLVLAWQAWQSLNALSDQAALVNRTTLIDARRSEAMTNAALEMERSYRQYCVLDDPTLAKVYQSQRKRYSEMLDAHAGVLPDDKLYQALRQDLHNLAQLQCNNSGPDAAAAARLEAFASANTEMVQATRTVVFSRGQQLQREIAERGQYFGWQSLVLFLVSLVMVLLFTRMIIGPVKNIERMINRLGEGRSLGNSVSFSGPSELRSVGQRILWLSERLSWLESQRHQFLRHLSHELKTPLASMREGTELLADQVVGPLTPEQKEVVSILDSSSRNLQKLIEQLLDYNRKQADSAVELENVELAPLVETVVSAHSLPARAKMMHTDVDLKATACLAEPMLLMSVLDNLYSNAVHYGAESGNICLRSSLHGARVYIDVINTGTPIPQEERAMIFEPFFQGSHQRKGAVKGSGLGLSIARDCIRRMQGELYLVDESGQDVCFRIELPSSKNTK
Chain of UniProt P24173 (P24173 whole entry): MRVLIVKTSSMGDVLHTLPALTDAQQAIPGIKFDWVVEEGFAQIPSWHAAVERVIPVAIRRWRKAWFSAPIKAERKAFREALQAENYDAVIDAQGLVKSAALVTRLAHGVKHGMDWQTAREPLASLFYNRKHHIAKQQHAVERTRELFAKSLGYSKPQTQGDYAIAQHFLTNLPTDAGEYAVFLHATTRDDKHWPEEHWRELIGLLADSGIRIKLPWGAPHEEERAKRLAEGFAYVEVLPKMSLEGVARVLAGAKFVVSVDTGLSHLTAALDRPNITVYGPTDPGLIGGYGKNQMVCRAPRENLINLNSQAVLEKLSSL
Chain of UniProt P0A7Y8 (P0A7Y8 whole entry): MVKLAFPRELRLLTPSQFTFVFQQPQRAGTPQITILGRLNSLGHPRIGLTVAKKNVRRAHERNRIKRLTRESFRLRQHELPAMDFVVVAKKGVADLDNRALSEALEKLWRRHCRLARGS
Chain of UniProt P06612 (P06612 whole entry): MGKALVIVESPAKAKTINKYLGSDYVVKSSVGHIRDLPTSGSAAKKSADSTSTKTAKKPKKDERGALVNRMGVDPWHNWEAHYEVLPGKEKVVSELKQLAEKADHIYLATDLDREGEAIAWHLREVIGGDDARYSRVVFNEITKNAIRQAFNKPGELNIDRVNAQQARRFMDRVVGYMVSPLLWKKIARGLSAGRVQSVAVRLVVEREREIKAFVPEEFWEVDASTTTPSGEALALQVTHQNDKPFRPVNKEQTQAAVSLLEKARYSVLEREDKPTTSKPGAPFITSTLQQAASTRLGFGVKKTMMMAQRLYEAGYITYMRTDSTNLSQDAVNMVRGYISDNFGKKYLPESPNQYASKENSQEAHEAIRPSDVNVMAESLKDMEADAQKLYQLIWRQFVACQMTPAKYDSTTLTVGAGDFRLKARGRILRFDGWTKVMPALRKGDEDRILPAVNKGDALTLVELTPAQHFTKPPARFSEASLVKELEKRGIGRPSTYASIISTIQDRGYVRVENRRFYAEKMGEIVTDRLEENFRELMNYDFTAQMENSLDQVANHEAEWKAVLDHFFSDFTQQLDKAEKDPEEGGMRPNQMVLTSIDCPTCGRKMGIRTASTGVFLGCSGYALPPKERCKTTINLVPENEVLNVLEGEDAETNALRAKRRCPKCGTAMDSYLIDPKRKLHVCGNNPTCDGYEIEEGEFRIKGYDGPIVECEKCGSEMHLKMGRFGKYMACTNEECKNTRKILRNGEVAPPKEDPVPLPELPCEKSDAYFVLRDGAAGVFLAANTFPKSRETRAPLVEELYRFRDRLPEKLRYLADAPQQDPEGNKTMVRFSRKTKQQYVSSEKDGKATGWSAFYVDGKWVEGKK
Chain of UniProt P76046 (P76046 whole entry): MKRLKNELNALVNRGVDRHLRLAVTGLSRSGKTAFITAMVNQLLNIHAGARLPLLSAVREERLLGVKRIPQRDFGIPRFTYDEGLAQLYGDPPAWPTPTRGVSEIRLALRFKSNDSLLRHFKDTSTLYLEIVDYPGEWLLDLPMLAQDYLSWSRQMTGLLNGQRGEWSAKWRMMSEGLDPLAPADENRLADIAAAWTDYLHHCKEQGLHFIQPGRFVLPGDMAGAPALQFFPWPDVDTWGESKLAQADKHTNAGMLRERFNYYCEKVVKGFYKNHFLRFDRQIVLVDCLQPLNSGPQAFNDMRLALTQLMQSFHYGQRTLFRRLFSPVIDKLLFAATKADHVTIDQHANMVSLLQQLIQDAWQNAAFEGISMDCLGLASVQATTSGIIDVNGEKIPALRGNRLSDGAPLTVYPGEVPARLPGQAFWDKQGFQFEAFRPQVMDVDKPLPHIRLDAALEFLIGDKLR
Chain of UniProt P15977 (P15977 whole entry): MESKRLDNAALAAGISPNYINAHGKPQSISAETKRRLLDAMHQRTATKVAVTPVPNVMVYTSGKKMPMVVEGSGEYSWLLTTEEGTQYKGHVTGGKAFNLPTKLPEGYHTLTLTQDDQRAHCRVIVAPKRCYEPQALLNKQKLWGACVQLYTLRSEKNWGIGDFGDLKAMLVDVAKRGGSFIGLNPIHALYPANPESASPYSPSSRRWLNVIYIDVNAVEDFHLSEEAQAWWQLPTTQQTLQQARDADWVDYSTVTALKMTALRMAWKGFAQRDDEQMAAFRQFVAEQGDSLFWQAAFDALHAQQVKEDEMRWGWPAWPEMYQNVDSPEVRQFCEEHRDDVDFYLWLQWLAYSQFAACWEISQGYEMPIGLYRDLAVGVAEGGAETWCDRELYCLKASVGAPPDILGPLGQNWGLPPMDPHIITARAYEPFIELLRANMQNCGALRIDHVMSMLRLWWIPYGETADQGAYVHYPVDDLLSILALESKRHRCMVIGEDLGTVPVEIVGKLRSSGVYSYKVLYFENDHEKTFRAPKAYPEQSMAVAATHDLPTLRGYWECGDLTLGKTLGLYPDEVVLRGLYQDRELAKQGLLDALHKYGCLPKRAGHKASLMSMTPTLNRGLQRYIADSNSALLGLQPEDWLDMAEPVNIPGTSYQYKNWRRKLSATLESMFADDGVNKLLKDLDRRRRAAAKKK
Chain of UniProt P23865 (P23865 whole entry): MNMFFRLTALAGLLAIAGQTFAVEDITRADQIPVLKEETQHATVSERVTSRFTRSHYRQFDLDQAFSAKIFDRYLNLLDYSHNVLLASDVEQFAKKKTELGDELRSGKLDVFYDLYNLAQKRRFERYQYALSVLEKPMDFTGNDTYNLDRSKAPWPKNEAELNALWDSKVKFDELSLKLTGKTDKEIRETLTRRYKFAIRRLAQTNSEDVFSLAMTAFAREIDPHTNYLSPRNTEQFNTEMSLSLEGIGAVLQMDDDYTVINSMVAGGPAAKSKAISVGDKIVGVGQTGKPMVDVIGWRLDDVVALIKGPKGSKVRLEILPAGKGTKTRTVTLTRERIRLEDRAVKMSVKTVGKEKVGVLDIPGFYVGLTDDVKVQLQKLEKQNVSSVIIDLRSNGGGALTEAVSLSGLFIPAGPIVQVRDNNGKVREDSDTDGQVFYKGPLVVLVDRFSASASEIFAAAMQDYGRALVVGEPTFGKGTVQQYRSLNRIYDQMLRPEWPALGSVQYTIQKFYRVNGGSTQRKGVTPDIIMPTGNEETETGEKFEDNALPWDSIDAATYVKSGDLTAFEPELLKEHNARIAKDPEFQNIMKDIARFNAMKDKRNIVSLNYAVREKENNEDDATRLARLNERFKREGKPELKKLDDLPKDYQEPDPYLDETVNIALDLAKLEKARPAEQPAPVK
Chain of UniProt P21599 (P21599 whole entry): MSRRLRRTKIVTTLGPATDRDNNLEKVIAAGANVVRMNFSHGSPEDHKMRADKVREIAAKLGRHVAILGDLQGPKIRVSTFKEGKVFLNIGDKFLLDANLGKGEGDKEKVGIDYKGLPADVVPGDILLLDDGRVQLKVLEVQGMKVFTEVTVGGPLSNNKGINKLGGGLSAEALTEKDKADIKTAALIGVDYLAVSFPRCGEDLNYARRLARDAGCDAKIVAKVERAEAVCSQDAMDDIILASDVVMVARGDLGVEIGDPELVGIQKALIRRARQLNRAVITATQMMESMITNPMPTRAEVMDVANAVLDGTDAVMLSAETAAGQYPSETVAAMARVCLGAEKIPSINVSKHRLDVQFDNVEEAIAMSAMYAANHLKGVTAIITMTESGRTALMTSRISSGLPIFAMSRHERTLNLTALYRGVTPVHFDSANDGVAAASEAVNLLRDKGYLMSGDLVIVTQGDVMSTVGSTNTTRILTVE
Chain of UniProt P37194 (P37194 whole entry): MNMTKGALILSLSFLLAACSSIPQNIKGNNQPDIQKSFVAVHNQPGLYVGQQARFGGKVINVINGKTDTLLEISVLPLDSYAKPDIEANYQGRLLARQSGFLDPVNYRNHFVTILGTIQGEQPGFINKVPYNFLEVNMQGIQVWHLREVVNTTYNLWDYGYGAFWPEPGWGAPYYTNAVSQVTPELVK
Chain of UniProt P0A800 (P0A800 whole entry): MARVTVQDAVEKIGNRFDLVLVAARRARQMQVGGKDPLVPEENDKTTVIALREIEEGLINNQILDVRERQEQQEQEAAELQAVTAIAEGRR

| Target | log2 fold change |
| --- | --- |
| UniProt P34209 (peptide sequence: MTGDNPDAPR, peptide start residue: 166) | -0.261 |
| UniProt P16676 (peptide sequence: LYNGDER, peptide start residue: 345) | 0.414 |
| UniProt P67910 (peptide sequence: YFNVYGPR, peptide start residue: 167) | -0.736 |
| UniProt P18776 (peptide sequence: PICVESCPLR, peptide start residue: 139) | -1.14 |
| UniProt P76149 (peptide sequence: AGAAIGAQAGAALKK, peptide start residue: 216) | -1.54 |
| UniProt P75874 (peptide sequence: YLLDQGYHVIPVSPK, peptide start residue: 35) | 0.437 |
| UniProt P77689 (peptide sequence: INSLAMPVKNEVCDTR, peptide start residue: 270) | 1.09 |
| UniProt P76116 (peptide sequence: NEAYVTHR, peptide start residue: 284) | -0.872 |
| UniProt P23898 (peptide sequence: SSLDNVYWQK, peptide start residue: 137) | 0.793 |
| UniProt P22188 (peptide sequence: LWCVFGCGGDRDK, peptide start residue: 380) | -1.25 |
| UniProt P77552 (peptide sequence: AENTVVTGAGWLK, peptide start residue: 41) | 0.332 |
| UniProt P24255 (peptide sequence: KHNGHWTVELNSDSIPR, peptide start residue: 280) | 0.899 |
| UniProt P76046 (peptide sequence: RLKNELNALVNR, peptide start residue: 3) | 0.559 |
| UniProt P04693 (peptide sequence: HAIAPLLFGADHPVLKQQR, peptide start residue: 77) | 0.961 |
| UniProt P10443 (peptide sequence: GLPVVATNDVR, peptide start residue: 193) | 0.539 |
| UniProt P0A800 (peptide sequence: IGNRFDLVLVAAR, peptide start residue: 13) | -0.922 |
| UniProt P24173 (peptide sequence: IKLPWGAPHEEER, peptide start residue: 213) | -0.445 |
| UniProt P23865 (peptide sequence: VRLEILPAGK, peptide start residue: 315) | 1.04 |
| UniProt P0A9M8 (peptide sequence: LSVFKPIAQPRTGGDAPDQTTTIVR, peptide start residue: 34) | 2.79 |
| UniProt P0A7Y8 (peptide sequence: KGVADLDNR, peptide start residue: 91) | 0.915 |
| UniProt P14294 (peptide sequence: VQTPVLGLVVR, peptide start residue: 198) | -0.642 |
| UniProt P21599 (peptide sequence: VLEVQGMK, peptide start residue: 138) | -1 |
| UniProt P52101 (peptide sequence: AMIFEPFFQGSHQR, peptide start residue: 414) | 0.36 |

| Target | log2 fold change |
| --- | --- |
| UniProt P75974 (peptide sequence: LIEDGTQR, peptide start residue: 178) | 0.336 |
| UniProt P21151 (peptide sequence: ISTTLLNLMERK, peptide start residue: 352) | 0.834 |
| UniProt P77804 (peptide sequence: LEGYQEDQAKK, peptide start residue: 423) | 0.387 |
| UniProt P76419 (peptide sequence: GGDCAPTREELLLAHK, peptide start residue: 304) | -1.82 |
| UniProt P04949 (peptide sequence: NQSALSSSIER, peptide start residue: 21) | 0.651 |
| UniProt P31129 (peptide sequence: SNMDVLTGLPGRR, peptide start residue: 129) | -1.39 |
| UniProt P00363 (peptide sequence: VSQAFWHEWR, peptide start residue: 291) | -0.722 |
| UniProt P77307 (peptide sequence: HQLVVTQLK, peptide start residue: 249) | -0.533 |
| UniProt P30015 (peptide sequence: TGDTPAQER, peptide start residue: 132) | -2.26 |
| UniProt P39383 (peptide sequence: MLESHLR, peptide start residue: 221) | -0.592 |
| UniProt P46144 (peptide sequence: RVWATAQK, peptide start residue: 32) | -1.44 |
| UniProt P76403 (peptide sequence: SFYYCARTAQVYRK, peptide start residue: 294) | -0.632 |
| UniProt P37595 (peptide sequence: AQMSLQQELR, peptide start residue: 18) | 0.693 |
| UniProt P77316 (peptide sequence: HGDIFGHEFMGEVVETGKDVK, peptide start residue: 54) | -0.836 |
| UniProt P32157 (peptide sequence: YPVDVYTGK, peptide start residue: 3) | -0.765 |
| UniProt P37194 (peptide sequence: GNNQPDIQK, peptide start residue: 28) | 0.489 |
| UniProt P17846 (peptide sequence: IHKGDFR, peptide start residue: 385) | 1.23 |
| UniProt P13000 (peptide sequence: TAGYKPVASGSEK, peptide start residue: 34) | -1.41 |
| UniProt P11446 (peptide sequence: GAAAQAVQCANIR, peptide start residue: 312) | -0.854 |
| UniProt P37626 (peptide sequence: TVETSDER, peptide start residue: 297) | 0.336 |
| UniProt P08200 (peptide sequence: AAIEYAIANDRDSVTLVHK, peptide start residue: 212) | -0.698 |
| UniProt P24200 (peptide sequence: TLSQPEGSR, peptide start residue: 169) | -0.499 |
| UniProt P42593 (peptide sequence: MIEVTGVTLK, peptide start residue: 435) | -1.15 |

| Target | log2 fold change |
| --- | --- |
| UniProt P37440 (peptide sequence: LADELCGR, peptide start residue: 45) | -0.817 |
| UniProt P37051 (peptide sequence: TICPDQK, peptide start residue: 11) | -0.377 |
| UniProt P0ACX3 (peptide sequence: NLGVEEVVAK, peptide start residue: 75) | 0.583 |
| UniProt P31663 (peptide sequence: VLSSIADKLQAGER, peptide start residue: 207) | -3.26 |
| UniProt P0ABM9 (peptide sequence: DEAQEQQFR, peptide start residue: 27) | 0.867 |
| UniProt P0CB39 (peptide sequence: QYYMNQQR, peptide start residue: 350) | -0.737 |
| UniProt P37671 (peptide sequence: SYWESHQHEIQPLTR, peptide start residue: 174) | -0.718 |
| UniProt Q46925 (peptide sequence: SQFAEAQR, peptide start residue: 53) | -0.663 |
| UniProt P76196 (peptide sequence: VVEQLLAMR, peptide start residue: 47) | -0.864 |
| UniProt P22525 (peptide sequence: AGVLALNIQR, peptide start residue: 356) | -0.343 |
| UniProt P30864 (peptide sequence: KIIASPDYISR, peptide start residue: 165) | 1.32 |
| UniProt P21513 (peptide sequence: DNESLSLSILR, peptide start residue: 415) | 0.633 |
| UniProt P37344 (peptide sequence: ETLLNYR, peptide start residue: 215) | -1.98 |
| UniProt P75960 (peptide sequence: LHGAHTVELNLEPSQVGNEFAEK, peptide start residue: 231) | 0.525 |
| UniProt P10346 (peptide sequence: IAEDGNPQVLIKNPPSQR, peptide start residue: 214) | 0.654 |
| UniProt P15977 (peptide sequence: RKLSATLESMFADDGVNK, peptide start residue: 661) | -0.78 |
| UniProt Q47146 (peptide sequence: GITLPSNSTGGVK, peptide start residue: 375) | -0.706 |
| UniProt P00959 (peptide sequence: HTIMVANLAPRK, peptide start residue: 630) | -0.728 |
| UniProt P22255 (peptide sequence: ESFLNPGFR, peptide start residue: 234) | 0.721 |
| UniProt P06612 (peptide sequence: ADHIYLATDLDREGEAIAWHLR, peptide start residue: 103) | -1.02 |
| UniProt P03817 (peptide sequence: FGAIGIGSR, peptide start residue: 85) | 0.339 |
